Measured values from ChEMBL document CHEMBL3433997, “St. Jude Leishmania screening dataset” (2016).

How the values were obtained:
Format in all cases: functional
[1] = target: Solute carrier family 2, facilitated glucose transporter member 1 (Homo sapiens) (UniProt P11166); experiment: ST_JUDE_LEISH: Cytotoxicity at 2uM final concentration against transgenic Leishmania Mexicana promastigotes LmGLUT1 that are glucose transport deficient and complemented with the human glucose transporter GLUT1. Activity is measured by DNA content using SYBR green in vitro
Solute carrier family 2, facilitated glucose transporter member 1 (Homo sapiens), sequence (P11166 whole entry): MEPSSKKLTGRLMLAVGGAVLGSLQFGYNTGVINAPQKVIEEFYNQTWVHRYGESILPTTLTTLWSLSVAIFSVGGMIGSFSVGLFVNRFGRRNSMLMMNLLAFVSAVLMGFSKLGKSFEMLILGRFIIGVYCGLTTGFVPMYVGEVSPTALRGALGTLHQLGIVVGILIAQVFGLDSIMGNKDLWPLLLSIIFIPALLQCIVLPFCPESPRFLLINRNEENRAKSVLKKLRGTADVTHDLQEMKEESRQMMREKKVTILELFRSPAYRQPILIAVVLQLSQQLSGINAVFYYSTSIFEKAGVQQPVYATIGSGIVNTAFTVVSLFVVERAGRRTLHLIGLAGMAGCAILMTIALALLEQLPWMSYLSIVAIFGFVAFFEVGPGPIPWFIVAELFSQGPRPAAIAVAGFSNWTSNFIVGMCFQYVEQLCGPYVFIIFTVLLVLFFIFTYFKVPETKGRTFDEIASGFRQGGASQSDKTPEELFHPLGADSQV

[2] = target: Hexose transporter 1 (Plasmodium falciparum) (UniProt O97467); experiment: ST_JUDE_LEISH: Cytotoxicity at 2uM final concentration against transgenic Leishmania Mexicana promastigotes LmPfHT that are glucose transport deficient and complemented with the Plasmodium falciparum hexose transporter. Activity is measured by DNA content using SYBR green in vitro
[3] = target: Glucose transporter (Leishmania mexicana) (UniProt O61059); experiment: ST_JUDE_LEISH: Cytotoxicity at 2uM final concentration against transgenic Leishmania Mexicana promastigotes LmGT2 that are glucose transport deficient and complemented with the L. Mexicana glucose transporter 2. Activity is measured by DNA content using SYBR green in vitro

Row | SMILES | inhibition [1] [%] | inhibition [2] [%] | inhibition [3] [%]
1 | Cc1cc(N(CCCN(C)C)Cc2cc(F)cc(F)c2)nc(Nc2ccc(Cl)cc2)n1 | -0.3 | 0.46 | 1.83
2 | C(=Cc1nc2ccccc2s1)c1ccc2c(c1)OCCO2 | 0.08 | 0.45 | -2.03
3 | FC(F)(F)c1cccc(CCNc2nccc(NCc3ccc(Cl)cc3Cl)n2)c1 | 9.74 | 6.08 | 1.55
4 | N#Cc1ccc2c(c1)CCN(CCC1CCC(NC(=O)Nc3ccnc4ccccc34)CC1)C2 (centres undefined) | 4.82 | 3.39 | 1.75
5 | CCC(C)NS(=O)(=O)c1ccc2nc(Nc3ccc(C)cc3)n([C@H](C)C(C)(C)C)c2c1 (some centres undefined) | 2.68 | 0.25 | -0.82
6 | CC(C)NCc1ccc(-c2cccc(-c3nc4cc(F)ccc4[nH]3)c2)cc1 | -1.78 | 0.53 | -0.69
7 | Fc1cccc(C=NN=c2cc[nH]c3ccc(C(F)(F)F)cc23)c1 | 9.27 | 8.79 | 5.06
8 | CC(C)CCN1CCCN(Cc2ccc(C(=O)NCc3ccc(Cl)cc3)cc2)CC1 | 2.09 | 0.59 | -0.7
9 | COc1ccc2c(c1C1CCN(CCCCNC(=O)c3ccc(NC(=O)c4ccc(Cl)cc4)cc3)CC1)CCCC2 | -1.16 | -1.03 | -1.07
10 | COc1ccccc1CCN(C)CCN1CCC(NC(=O)c2ccc(-c3ccc(C(F)(F)F)cc3)cc2)CC1 | 1.81 | 1.97 | 1.05
11 | O=C(Nc1cccc(F)c1)c1ccc(C(=O)NC2CCN(CC3CCCCC3)C2)cc1 (centres undefined) | 11.1 | 9.73 | 8.76
12 | CCS(=O)(=O)c1ccc(-c2cnc3[nH]cc(-c4ccc(N)cc4)c3c2)cc1 | 16.2 | 21.7 | 16.2
13 | Cc1cc(O)c(-c2ccc(Sc3ccc(Cl)cc3)cc2)c(C)n1 | -0.64 | 3.32 | -4.88
14 | CC(=O)Nc1ncc(C(=O)Nc2cccc(-c3cccc(-c4nc5cccc(C)c5[nH]4)c3)c2)s1 | 3.02 | 2.86 | 2.45
15 | CCNC(=O)Nc1ccc(N(C)c2ccnc(NC3CC3)n2)cc1 | 5.12 | 3.87 | 5.35
16 | FC(F)(F)c1ccc2[nH]c(-c3cccc(-c4ccc(CNCC5CCCO5)cc4)c3)nc2c1 (centres undefined) | 11.3 | 8.39 | 6.46
17 | Cc1noc(-c2ccc3c(c2)CCN(CCC2CCC(NC(=O)/C=C/c4cccc(Cl)c4)CC2)CC3)n1 (centres undefined) | 1.02 | 0 | 0.68
18 | Cc1cc(N2CCCN(C)CC2)nc(Nc2ccc(Br)cc2)n1 | 5.39 | -1.23 | 1.6
19 | COc1cc2c(cc1S(=O)(=O)c1ccc(OCc3ccc(Cl)cc3)cc1)CCN(Cc1ccc(NC(C)=O)s1)CC2 | 4.82 | 4.31 | -0.61
20 | CCCCCn1c(Sc2ccc(C#N)c([N+](=O)[O-])c2)nnc1-c1ccc(Cl)cc1 | 4.31 | 4.27 | 0.12
21 | Cc1cc2ncn(-c3nccc(NCc4ccc(F)cc4)n3)c2cc1C | -0.72 | -1.37 | -0.57
22 | Cc1cc(N[C@@H](Cc2ccccc2)C(=O)NCCOc2ccccc2)nc(Nc2ccccc2)n1 | 6.08 | 6.54 | 2.62
23 | Fc1ccc(NC(=S)NCCc2ccccc2)cc1 | 0.73 | -2.25 | 0.04
24 | Cc1cccc(NC(=O)c2ccc(C(=O)NC3CCN(CC4CCCCC4)CC3)cc2)c1 | 4.08 | 7.67 | 4.8

Row | SMILES | inhibition [1] [%] | inhibition [2] [%] | inhibition [3] [%]
25 | Cc1nc2nc(N)nc(N)c2c(C)c1Cc1cccs1 | 1.85 | 1.16 | 2.44
26 | Cc1cc(C2CCN(CCCCNC(=O)c3ccc(-c4ccc(C#N)cc4)cc3)CC2)c(C)cc1O | 4.77 | 3.77 | 4.8
27 | CCCC(=O)c1cnc2c(OCCCc3c[nH]cn3)cccc2c1Nc1c(C)cccc1C | 2.21 | 1.13 | -1.19
28 | O=S(=O)(c1cc2ccccc2s1)N(CCC(O)(C(F)(F)F)C(F)(F)F)Cc1cccc(O)c1 | -0.29 | -1.09 | 1.75
29 | O=C(CCCC(=O)Nc1ccc(C2=NCCN2)cc1)Nc1ccc(C2=NCCN2)cc1 | 0.86 | 0.54 | -0.14
30 | COc1cccc(-c2nn(C)c3sc(C(=O)NCCN4CCN(c5ccccc5F)CC4)cc23)c1 | -0.88 | 2.01 | 0.29
31 | O=C(Cn1c(CCc2cccc(F)c2F)cc(=O)c2cccnc21)N(CCn1ccnc1)Cc1ccc(-c2ccc(C(F)(F)F)cc2)cc1 | -0.44 | 1.8 | -1.45
32 | Cn1cc(C(=O)Nc2cccc(-c3cccc(-c4nc5ccccc5[nH]4)c3)c2)n(C)c1=O | 4.31 | 2.7 | 2.54
33 | CN(C)Cc1cccc(-c2ccc(Nc3nccc(NCC(O)c4ccccc4)n3)cc2)c1 (centres undefined) | 2.6 | 3.43 | 3.53
34 | O=C(Nc1cccc(-c2ccc(-c3nc4ccccc4[nH]3)s2)c1)c1ccncc1 | 1.95 | 9.91 | 3.84
35 | COc1c(C2CCN(CCCCNC(=O)c3ccc(-c4ccc(C#N)cc4)cc3)CC2)cc(Cl)c2c1CCCC2 | 1.68 | 2.86 | 0.77
36 | Cc1ccc2[nH]c3c(c2c1)CC(C(=O)NCCC(C)C)NC31CCN(Cc2ccccc2)CC1 (centres undefined) | 0.11 | -3.4 | 0.79
37 | CC(C)C[C@H](Nc1ccc(C#N)c2ccccc12)C(=O)NC(C)(C)C12CC3CC(CC(C3)C1)C2 | 4.34 | 5.78 | 2.11
38 | CCNc1cc(C(=O)N[C@@H](Cc2ccccc2)[C@H](O)CNCc2cc(C#N)ccc2OC)cc(N2CCCC2=O)c1 | 9.4 | 9.23 | 9.67
39 | Cc1ccoc1C(=O)Nc1cccc(-c2cccc(-c3nc4cccc(C)c4[nH]3)c2)c1 | 7.85 | 5.09 | 4.05
40 | COc1ccc2nccc([C@@H](O)CN3CCC(NCCOc4ccc(F)cc4F)CC3)c2c1 | 7.55 | 6.58 | -1.61
41 | N#Cc1cccc(CNC(=O)c2cccc(Nc3ccnc4ccc(F)cc34)c2)c1 | -0.1 | 1.25 | 0.82
42 | CC(C)C[C@H](NC(=O)OC(C)(C)C)C(=O)Nc1ccc(Cc2ccc(NC(=O)[C@H](CC(C)C)NC(=O)OC(C)(C)C)cc2)cc1 | 3.16 | 3.22 | 2.99
43 | CCn1c(C)cc(C=C2SC(=Nc3ccccc3)NC2=O)c1C | 6.88 | 4.18 | 2.93
44 | CCOCn1c(-c2ccccc2)cc2c3c(N)nc(N)nc3ccc21 | 98.3 | 100 | 101
45 | COc1cccc2c(Oc3ccccc3C)ccnc12 | -0.44 | -1.86 | 0.33
46 | Fc1ccc2[nH]c(-c3ccc(-c4ccc(CN5CCCCC5)cc4)cc3)nc2c1 | 8.66 | 7.06 | 5.34
47 | COc1ccc(-c2nc(NC(=O)CS(=O)(=O)c3ccccc3)sc2C)cc1 | 8.8 | 4.92 | 1.25
48 | Cc1noc(C)c1S(=O)(=O)N(C)Cc1ccc(-c2ccc(Cl)cc2)o1 | 1.57 | 1.24 | -2.43
